Bioassay records as filed in PubChem.
This is a sample that favours compounds with a hit; in the whole collection about 4% have one here.
ERAP1 inh: human ERAP1 aminopeptidase inhibitors, primary screen, biochemical, single point, plate reader | Endoplasmic reticulum aminopeptidase 1 (Homo sapiens), Q9NZ08 | recombinant ERAP1, Leu-AMC fluorescence, 60 min | inhibition, % at 10.7 µM | 340,000 compounds, 0.15% hits | AID 652197, 2013;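 active = mean replicate inhibition of at least 30%, or all replicates individually reaching that 30% level; inactive = mean below 30% and not every replicate reaching it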;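 also: 0% = neutral control wells and 100% = L-leucinethiol positive control wells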
Target sequence (Q9NZ08 whole entry, looked up): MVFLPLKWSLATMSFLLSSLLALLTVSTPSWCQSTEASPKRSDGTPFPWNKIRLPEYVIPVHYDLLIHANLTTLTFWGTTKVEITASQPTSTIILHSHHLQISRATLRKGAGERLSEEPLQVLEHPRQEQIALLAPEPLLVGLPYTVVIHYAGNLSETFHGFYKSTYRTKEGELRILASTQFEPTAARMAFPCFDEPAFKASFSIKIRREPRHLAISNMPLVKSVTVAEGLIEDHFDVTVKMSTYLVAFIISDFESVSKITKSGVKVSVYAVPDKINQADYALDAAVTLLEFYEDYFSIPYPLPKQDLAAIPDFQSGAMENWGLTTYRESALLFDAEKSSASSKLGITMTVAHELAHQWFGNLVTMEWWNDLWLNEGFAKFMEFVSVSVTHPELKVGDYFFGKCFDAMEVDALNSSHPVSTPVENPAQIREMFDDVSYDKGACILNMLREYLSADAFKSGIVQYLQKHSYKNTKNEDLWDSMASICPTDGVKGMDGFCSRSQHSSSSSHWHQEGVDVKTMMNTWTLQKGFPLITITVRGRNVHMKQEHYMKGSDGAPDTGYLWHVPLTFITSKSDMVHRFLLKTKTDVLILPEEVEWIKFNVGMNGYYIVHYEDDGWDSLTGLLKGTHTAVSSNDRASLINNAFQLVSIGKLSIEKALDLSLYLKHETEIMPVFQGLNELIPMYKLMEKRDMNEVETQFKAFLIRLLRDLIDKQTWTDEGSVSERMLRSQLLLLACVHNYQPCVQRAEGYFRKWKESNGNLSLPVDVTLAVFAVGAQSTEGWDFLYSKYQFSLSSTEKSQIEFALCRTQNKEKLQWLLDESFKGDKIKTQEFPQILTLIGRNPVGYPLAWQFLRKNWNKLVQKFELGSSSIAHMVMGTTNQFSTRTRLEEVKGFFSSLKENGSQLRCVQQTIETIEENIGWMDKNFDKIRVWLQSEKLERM
FGF22 binding: binders of human FGF22 protein, primary screen, FGF22 synaptogenesis inhibitor project, biophysical, thermal shift, single point; recombinant FGF22 thermal shift, SYPRO orange fluorescence; percent of sucrose octasulfate shift, DMSO zero; activity (Tm shift, normalised), % at 9.99 µM; 340,000 compounds, 1.5% hits; AID 651658, 2012;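 active = mean Tm shift, scaled 0 neutral to 100 positive control, at about 1.3% or above, every replicate too, limit read from the data; inconclusive = no clear call, values can overlap the other calls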
AF4-AF9 inh: inhibitors of AF4 peptide binding to AF9, primary screen, biochemical, AlphaScreen, biotin-AF4 peptide, FLAG-AF9, single point; Protein AF-9 (Homo sapiens), P42568; inhibition, % at 10 µM; 350,000 compounds, 0.47% hits;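 active = every replicate reaching a set inhibition limit, whatever the replicate mean, cut at about 25% in these data; inconclusive = mean inhibition reaches that limit but some replicates miss it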;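 also: 0% = plate neutral control median and 100% = total signal loss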
RAD52 anneal inh: RAD52 DNA annealing inhibitors, primary screen, biochemical, FRET, single point, set 2; DNA repair protein RAD52 homolog (Homo sapiens), P43351; recombinant RAD52 DNA annealing, FRET fluorescence; inhibition, % at 18.7 µM; 360,000 compounds, 0.46% hits; AID 651710, 2012;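 active = every replicate showing at least 50% inhibition; inconclusive = mean inhibition at least 50% but not in every replicate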
DENV2 CPE: inhibitors of DENV2 cytopathic effect, primary screen, cell-based, plate reader, single concentration. AID 651640, 2012. CPE inhibition, % at 9.99 µM. DENV2-infected cells, cytopathic effect rescue. 350,000 compounds, 1.7% hits; in the data active = CPE inhibition above about 20%, passing the limit was not always enough; inconclusive = no clear call, values can overlap the other calls; tested in BHK-21 cells;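 also: 0% = median of neutral control wells and 100% = median of positive control wells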
Starred values were filed as active, the others as inactive; u = inconclusive; x = not tested or not shown.

SMILES	ERAP1 inh	FGF22 binding	AF4-AF9 inh	RAD52 anneal inh	DENV2 CPE
C[C@@H]1CN([C@H](C)CO)C(=O)Cc2cc(NC(=O)Nc3cccc4ccccc34)ccc2O[C@H]1CN(C)Cc1ccc2c(c1)OCO2	-4.9	-0.4	-1.0	33.1	2.2
CC(=O)n1cc([C@H]2C=C(C(=O)N3CCN(Cc4ccccc4)CC3)O[C@@H](OCc3ccc(CO)cc3)C2)c2ccccc21	-1.2	-0.3	0.4	-105.6	-0.1
C[C@@H]1CN([C@H](C)CO)C(=O)Cc2cc(NC(=O)CCCN(C)C)ccc2O[C@@H]1CN(C)Cc1ccc(-c2ccccc2)cc1	-0.2	-0.1	7.3	79.1*	-12.9
C[C@@H]1CCCCO[C@H](CN(C)C(=O)Cc2ccccc2)[C@H](C)CN([C@H](C)CO)C(=O)c2cc(NC(=O)c3ccccc3)ccc2O1	-0.7	-0.2	1.6	26.8	-6.1
COc1ccc(-c2cc3c(nn2)-c2ccccc2C3=O)cc1	0.8	42.9*	1.3	-36.4	-6.2
CCOc1ccc(Nc2nc(N)c3ccccc3n2)cc1	-44.3	0.1	17.7	19.1	6.9
COc1ccc(NC(=O)N(C)C[C@@H]2Oc3ccc(NC(=O)CCC(F)(F)F)cc3CC(=O)N([C@@H](C)CO)C[C@H]2C)cc1	3.8	0.1	1.3	16.3	-4.4
CCS(=O)(=O)NCC[C@@H]1CC[C@@H](NS(=O)(=O)c2cccc(F)c2)[C@H](CO)O1	0.5	0.2	-3.2	-11.4	3.1
O=C(COC(=O)CN1C(=O)NC2(CCCC2)C1=O)Nc1ccc(C(F)(F)F)cc1[N+](=O)[O-]	-0.5	0.3	8.9	-2.8	31.9*
Cc1cc(CSc2ccccc2)ccc1NC(=O)COc1ccccc1C	-0.5	44.3*	-2.0	10.5	-6.4
COc1ccc(NC(=O)N[C@H]2CC[C@@H](CCn3cc(-c4ccccn4)nn3)O[C@H]2CO)cc1	-0.3	0.0	-1.4	0.1	6.3
COc1cccc(C2Oc3ccccc3C3CC(c4cccs4)=NN32)c1 (centres undefined)	1.1	0.0	4.7	-22.6	81.2*
O=C(C[C@H]1CC[C@H]2[C@@H](COC[C@H](O)CN2C(=O)Cc2ccccc2)O1)NC1CCC1	-4.7	0.1	-0.2	9.3	37.7*
CCn1cc(/C=C(\NC(=O)c2ccccc2OC)C(=O)NCCN2CCOCC2)c2ccccc21	10.9	-0.1	1.8	-9.3	21.6*
O=C(NC(=S)NCCN1CCOCC1)c1ccc(F)cc1	-2.5	-0.1	8.1	-14.5	1.3
COc1ccc(NC(=O)Nc2ccc3c(c2)[C@H]2C[C@@H](CC(=O)N4CCCCC4)O[C@H](CO)[C@H]2O3)cc1	-2.1	-0.5	8.4	-14.9	-4.1
Cc1ccccc1CC(=O)NC1CCCc2ccccc21 (centres undefined)	-2.1	0.0	1.7	-17.5	5.8
O=C(C[C@@H]1CC[C@H]2[C@@H](COC[C@H](O)CN2C(=O)Cc2ccccc2)O1)NC1CCC1	-14.0	-0.1	-1.2	14.4	13.0
COC(=O)[C@@H]1CCCN1C(=O)CCc1nnc(CCC2CCCCC2)o1	-0.6	43.1*	-2.4	-10.6	-5.5
O=C(N/N=C(/c1ccccc1)c1ccncc1)c1ccc2c(c1)OCO2	2.5	0.0	3.9	-6.8	-3.1
CC1CCN(C(c2nnnn2CCc2ccccc2)C(C)C)CC1 (centres undefined)	x	0.1	-2.3	-12.1	-1.9
CCCNC(=O)N(C)C[C@@H]1Oc2cc(C#C[C@H](C)O)ccc2S(=O)(=O)N([C@H](C)CO)C[C@H]1C	0.4	0.2	-0.6	0.6	0.9
CN1[C@@H]2c3ccc(-c4ccncc4)c(=O)n3C[C@H]1[C@H](CO)[C@H]2C(=O)N1CCC(Cc2ccccc2)CC1	x	-0.1	x	-11.1	24.6*
CCCc1cc(=O)oc2cc(C)cc(OCC(=O)N[C@@H](CSCc3ccccc3)C(=O)O)c12	24.7	7.2*	5.1	-5.2	1.3
C/C(=N/NC(=O)CSc1nc2ccccc2n1C)c1ccncc1	0.9	43.2*	-0.8	-7.2	0.4
SMILES	ERAP1 inh	FGF22 binding	AF4-AF9 inh	RAD52 anneal inh	DENV2 CPE
C[C@@H]1CN([C@H](C)CO)C(=O)c2cc(Br)cnc2O[C@@H]1CN(C)CC1CC1	5.2	0.0	-1.7	2.4	-3.2
COc1ccc(NC(=O)c2cccc(S(=O)(=O)N3CCN(C)CC3)c2)c(OC)c1	-3.5	x	12.7	2.1	0.8
O=C(C[C@H]1CC[C@H]2[C@@H](COC[C@@H](O)CN2C(=O)Nc2ccc(Cl)c(Cl)c2)O1)NCc1ccc(Cl)c(Cl)c1	-1.9	1.3*	1.9	-0.6	-19.1
C[C@H](CO)N1C[C@H](C)[C@@H](CN(C)C(=O)Nc2ccc(F)cc2)OCCCC[C@H](C)Oc2ccc(NC(=O)Nc3ccc4c(c3)OCO4)cc2C1=O	-1.9	-0.2	48.7*	6.5	9.5
C[C@@H](NC(=O)[C@@H]1[C@@H](CO)[C@@H]2Cn3c(cccc3=O)[C@@H]2N1CC1CCCCC1)c1ccccc1	-0.1	x	10.1	-9.7	-14.1
C[C@@H]1CN([C@H](C)CO)C(=O)c2cc(N(C)C)ccc2O[C@@H]1CN(C)S(=O)(=O)c1ccccc1	-0.1	-0.2	1.7	0.1	-1.3
COCC(=O)N(C)C[C@H]1N[C@@](C)(C(=O)OC)[C@H]2C(=O)N(Cc3ccccc3)C(=O)[C@@H]12	-1.2	43.2*	0.6	-12.9	1.7
C[C@@H](NC(=O)[C@H]1[C@H](CO)[C@H]2Cn3c(cccc3=O)[C@H]2N1CC1CCCCC1)c1ccccc1	-0.3	x	-5.7	2.8	24.2*
O=C(NNc1cccc(Cl)n1)Nc1ccc(F)cc1	-0.5	43.8*	-2.2	-9.2	10.3
C[C@]12CC[C@H](OC(=O)CCC(=O)O)CC1=CCC1C2CC[C@@]2(C)C1CC[C@@H]2N (some centres undefined)	-1.5	43.5*	-6.8	-3.6	-9.5
C[C@@H]1CCCCO[C@H](CN(C)S(=O)(=O)c2cn(C)cn2)[C@H](C)CN([C@H](C)CO)C(=O)c2cc(NS(=O)(=O)c3ccc(Cl)cc3)ccc2O1	-1.8	-0.1	-9.3	-38.8	-2.3
C[C@H](CO)N1C[C@H](C)[C@@H](CN(C)C)Oc2c(NC(=O)c3cnccn3)cccc2C1=O	0.7	0.0	-3.2	-4.6	29.7*
COCC(=O)N1[C@H](CO)[C@@H](c2ccccc2)C12CN(C(=O)c1cccnc1)C2	-0.4	-0.3	-2.9	-11.8	-9.2
O=C(C[C@H]1CC[C@H]2[C@@H](COC[C@@H](O)CN2S(=O)(=O)c2ccccc2)O1)Nc1ccc(-c2ccccc2)cc1	1.9	-0.1	-4.0	3.2	-3.8
